Measured values published in PubChem BioAssay.
Values without a mark were called inactive. For some of these results: Potency and affinity values are given separately. The list shows a part of the results. A call without a number means that no potency is given here. Active and inactive are the calls of the source.

Legend:
[1] = biological target: Inward rectifier potassium channel 2 (Mus musculus) (UniProt P35561); test: inhibition of Kir2.1 inward rectifier potassium flux – cell-based, FluxOR thallium flux, duplicate, confirmation (AID 2032;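 active = Primary-screen hit whose thallium flux fell at least 3 control SD below untreated wells in both duplicates, with normal baseline fluorescence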); conditions: Kir2.1-expressing cells, FluxOR thallium flux fluorescence, at 10 µM; stronger effect = lower value
Sequence of Inward rectifier potassium channel 2 (Mus musculus) (P35561 whole entry, looked up): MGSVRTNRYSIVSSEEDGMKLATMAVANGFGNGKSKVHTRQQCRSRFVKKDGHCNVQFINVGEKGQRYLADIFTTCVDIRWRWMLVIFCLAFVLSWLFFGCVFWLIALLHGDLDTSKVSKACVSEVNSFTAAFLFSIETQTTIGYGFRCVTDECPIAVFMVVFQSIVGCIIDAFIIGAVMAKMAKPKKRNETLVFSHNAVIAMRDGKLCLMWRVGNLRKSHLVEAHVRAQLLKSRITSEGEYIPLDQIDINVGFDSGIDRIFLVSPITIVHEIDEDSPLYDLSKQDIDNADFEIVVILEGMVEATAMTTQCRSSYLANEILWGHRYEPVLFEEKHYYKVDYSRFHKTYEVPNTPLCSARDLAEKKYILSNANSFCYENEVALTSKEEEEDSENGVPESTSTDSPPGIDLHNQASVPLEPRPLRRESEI

[2] = parental HEK293 cell activity, no Kir2.1 – FluxOR thallium flux, duplicate, single concentration, counter-screen for Kir2.1 inhibitor project, confirmation (AID 2105;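 active = dye signal at least 3 control SD above or below untreated wells in both duplicates, raw fluorescence within 3, either direction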); conditions: parental HEK293 cells, FluxOR thallium flux fluorescence, at 10 µM; 0% = unstimulated blank wells
[3] = biological target: Voltage-gated inwardly rectifying potassium channel KCNH2 (Homo sapiens) (UniProt Q12809); test: hERG block by Kir2.1 inhibitor candidates – cell-based, thallium flux, counter-screen for Kir2.1 inhibitor project (AID 2236); conditions: hERG-expressing cells, at 10 µM; stronger effect = higher value;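 also: host cells are CHO cells stably expressing hERG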
Sequence of Voltage-gated inwardly rectifying potassium channel KCNH2 (Homo sapiens) (Q12809 whole entry, looked up): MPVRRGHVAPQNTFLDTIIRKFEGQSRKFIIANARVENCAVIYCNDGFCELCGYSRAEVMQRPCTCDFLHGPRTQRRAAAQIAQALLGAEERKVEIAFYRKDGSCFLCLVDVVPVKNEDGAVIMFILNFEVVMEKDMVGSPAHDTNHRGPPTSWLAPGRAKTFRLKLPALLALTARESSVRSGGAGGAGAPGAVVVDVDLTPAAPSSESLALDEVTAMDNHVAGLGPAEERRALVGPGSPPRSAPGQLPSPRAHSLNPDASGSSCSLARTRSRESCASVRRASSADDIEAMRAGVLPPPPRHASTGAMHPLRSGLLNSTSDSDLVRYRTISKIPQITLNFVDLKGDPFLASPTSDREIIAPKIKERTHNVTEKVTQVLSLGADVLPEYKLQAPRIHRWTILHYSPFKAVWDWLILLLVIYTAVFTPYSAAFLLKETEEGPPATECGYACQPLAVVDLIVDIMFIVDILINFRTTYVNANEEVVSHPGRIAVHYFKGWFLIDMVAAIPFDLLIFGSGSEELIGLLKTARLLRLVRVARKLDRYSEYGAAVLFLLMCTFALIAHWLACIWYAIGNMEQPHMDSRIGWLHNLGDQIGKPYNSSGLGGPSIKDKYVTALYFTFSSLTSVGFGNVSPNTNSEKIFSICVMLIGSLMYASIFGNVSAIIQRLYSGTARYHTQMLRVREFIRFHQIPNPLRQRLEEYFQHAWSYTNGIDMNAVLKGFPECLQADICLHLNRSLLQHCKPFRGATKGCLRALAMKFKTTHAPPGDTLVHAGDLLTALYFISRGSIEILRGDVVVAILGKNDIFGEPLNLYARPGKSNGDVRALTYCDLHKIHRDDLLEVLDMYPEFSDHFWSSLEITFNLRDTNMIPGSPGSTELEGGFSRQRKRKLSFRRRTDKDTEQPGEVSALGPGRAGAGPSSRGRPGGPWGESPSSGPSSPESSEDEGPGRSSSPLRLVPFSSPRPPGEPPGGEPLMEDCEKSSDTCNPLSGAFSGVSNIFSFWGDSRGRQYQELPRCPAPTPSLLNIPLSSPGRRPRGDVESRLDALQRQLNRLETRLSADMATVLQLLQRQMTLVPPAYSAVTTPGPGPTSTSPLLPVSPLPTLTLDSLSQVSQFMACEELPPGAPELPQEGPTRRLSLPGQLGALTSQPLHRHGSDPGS

[4] = biological target: Potassium channel subfamily K member 9 (Homo sapiens) (UniProt Q9NPC2); test: human KCNK9 potassium channel blockers – cell-based, selectivity assay for Kir2.1 inhibitor project (AID 2329); conditions: KCNK9-expressing cells, ion flux inhibition, at 10 µM; stronger effect = higher value
[5] = biological target: Inward rectifier potassium channel 2 (Mus musculus) (UniProt P35561); test: Kir2.1 potassium current inhibition – cell-based, secondary, automated electrophysiology, Kir2.1 inhibitor project (AID 463252); conditions: Kir2.1 cells, automated patch-clamp current inhibition, at 25 µM; stronger effect = higher value
[6] = nonspecific voltage dye response without TRPC6 – cell-based, parental HEK293, counter-screen for TRPC6 modulator project, confirmation (AID 488924;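 active = membrane potential signal moves up or down beyond 5 SD from buffer-only wells, on both duplicate plates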); conditions: parental HEK293, membrane potential dye fluorescence; at 10 µM
[7] = membrane potential response modulators in host HEK293 cells – cell-based, second counter-screen, parental HEK293, membrane potential dye, counter-screen for TRPC6 modulator project, confirmation (AID 488926;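 active = membrane potential signal drops by more than 5 SD from the mean control signal, in both duplicate plates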); conditions: parental HEK293, membrane potential dye fluorescence; at 10 µM; after compound, maximal acetylcholine stimulation
[8] = test system: Transient receptor potential cation channel subfamily C member 4 (mouse); test: off-target membrane potential effects via mouse TRPC4 – cell-based, HEK293 TRPC4/mu-opioid, membrane potential dye, selectivity assay for TRPC6 modulator project, confirmation (AID 488927;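 active = membrane potential signal moved up or down beyond 5 SD of buffer control wells, in both duplicate plates, actives on both sides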); conditions: membrane potential fluorescence, at 10 µM
[9] = test system: TRPC4 (transient receptor potential cation channel C4), mouse; test: DAMGO-evoked mouse TRPC4 response blockade – cell-based, second screen, HEK293 TRPC4/mu-opioid, membrane potential dye, selectivity assay for TRPC6 modulator project, confirmation (AID 488928;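 active = drop in membrane potential signal beyond 5 SD of the control wells in both duplicate plates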;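 also: TRPC4 counter screen for TRPC6 hits run under conditions tuned for TRPC6 not TRPC4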); conditions: membrane potential dye fluorescence, at 10 µM, stimulated with maximal-effect DAMGO; stronger effect = higher value
[10] = biological target: Short transient receptor potential channel 6 (Mus musculus) (UniProt Q61143); test: blockers of TRPC6 cation channel activity – HEK293 cells, membrane potential dye, duplicate, confirmation (AID 488960;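 active = fluorescence ratio falls more than 5 SD below the full-stimulation control mean, in both duplicate runs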); conditions: ACh-evoked depolarization, at 10 µM; stronger effect = higher value
Sequence of Short transient receptor potential channel 6 (Mus musculus) (Q61143 whole entry, looked up): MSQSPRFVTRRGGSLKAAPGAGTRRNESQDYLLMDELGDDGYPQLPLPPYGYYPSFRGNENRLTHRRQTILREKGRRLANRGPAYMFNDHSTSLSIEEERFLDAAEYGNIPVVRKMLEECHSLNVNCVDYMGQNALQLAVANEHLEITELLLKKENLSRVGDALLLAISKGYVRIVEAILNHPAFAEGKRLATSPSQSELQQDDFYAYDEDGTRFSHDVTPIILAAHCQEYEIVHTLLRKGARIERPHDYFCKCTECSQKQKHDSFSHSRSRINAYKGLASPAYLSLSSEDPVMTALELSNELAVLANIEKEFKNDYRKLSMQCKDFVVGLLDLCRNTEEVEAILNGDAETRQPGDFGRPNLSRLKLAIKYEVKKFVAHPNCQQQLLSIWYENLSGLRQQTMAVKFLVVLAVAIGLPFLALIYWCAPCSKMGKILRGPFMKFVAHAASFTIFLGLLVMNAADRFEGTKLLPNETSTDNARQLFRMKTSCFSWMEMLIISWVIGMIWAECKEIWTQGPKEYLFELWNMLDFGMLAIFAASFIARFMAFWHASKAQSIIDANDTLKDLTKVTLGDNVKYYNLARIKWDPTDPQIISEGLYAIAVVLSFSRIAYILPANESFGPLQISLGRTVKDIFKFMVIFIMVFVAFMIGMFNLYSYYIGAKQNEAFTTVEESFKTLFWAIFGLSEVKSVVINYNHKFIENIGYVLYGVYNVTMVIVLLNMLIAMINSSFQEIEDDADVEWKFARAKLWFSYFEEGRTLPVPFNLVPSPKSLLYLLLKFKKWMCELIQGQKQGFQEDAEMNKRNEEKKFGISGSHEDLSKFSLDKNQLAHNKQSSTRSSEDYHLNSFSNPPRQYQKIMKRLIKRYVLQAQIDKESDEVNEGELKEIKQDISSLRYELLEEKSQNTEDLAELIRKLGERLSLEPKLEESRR

[11] = biological target: Short transient receptor potential channel 6 (Mus musculus) (UniProt Q61143); test: mouse TRPC6 channel activators, confirmation, HEK293 cells, membrane potential dye, duplicate (AID 488961;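 active = ratio signal rise beyond 5 SD above unstimulated control wells' mean, seen in both duplicate runs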); conditions: HEK293-TRPC6 membrane potential dye fluorescence, FDSS, at 10 µM; stronger effect = higher value
[12] = parental CHO-K1 cell activation, no KCNQ2 – FluxOR thallium flux, duplicate, counter-screen for KCNQ2 potentiator project, confirmation (AID 2282;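 active = signal rise of at least 3 SD above the untreated control mean, in both duplicate wells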;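 also: counter screen of KCNQ2 potentiator hits so any rise reflects channel-independent effects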); conditions: parental CHO-K1 cells, FluxOR thallium flux fluorescence; at 10 µM; stronger effect = higher value; zero = vehicle mean+3SD, 100% = vehicle-minus-blank window
[13] = biological target: Potassium voltage-gated channel subfamily KQT member 1 (Homo sapiens) (UniProt P51787); test: KCNQ1 activation in stable CHO cells – cell-based, FluxOR thallium flux, selectivity assay for KCNQ2 potentiator project, confirmation (AID 2283;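 active = fluorescence ratio rise of at least 3 SD of vehicle wells above their mean, in both replicate wells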); conditions: FluxOR thallium flux fluorescence, at 10 µM, stronger effect = higher value, beyond 3SD, as % of vehicle-control signal
Sequence of Potassium voltage-gated channel subfamily KQT member 1 (Homo sapiens) (P51787 whole entry, looked up): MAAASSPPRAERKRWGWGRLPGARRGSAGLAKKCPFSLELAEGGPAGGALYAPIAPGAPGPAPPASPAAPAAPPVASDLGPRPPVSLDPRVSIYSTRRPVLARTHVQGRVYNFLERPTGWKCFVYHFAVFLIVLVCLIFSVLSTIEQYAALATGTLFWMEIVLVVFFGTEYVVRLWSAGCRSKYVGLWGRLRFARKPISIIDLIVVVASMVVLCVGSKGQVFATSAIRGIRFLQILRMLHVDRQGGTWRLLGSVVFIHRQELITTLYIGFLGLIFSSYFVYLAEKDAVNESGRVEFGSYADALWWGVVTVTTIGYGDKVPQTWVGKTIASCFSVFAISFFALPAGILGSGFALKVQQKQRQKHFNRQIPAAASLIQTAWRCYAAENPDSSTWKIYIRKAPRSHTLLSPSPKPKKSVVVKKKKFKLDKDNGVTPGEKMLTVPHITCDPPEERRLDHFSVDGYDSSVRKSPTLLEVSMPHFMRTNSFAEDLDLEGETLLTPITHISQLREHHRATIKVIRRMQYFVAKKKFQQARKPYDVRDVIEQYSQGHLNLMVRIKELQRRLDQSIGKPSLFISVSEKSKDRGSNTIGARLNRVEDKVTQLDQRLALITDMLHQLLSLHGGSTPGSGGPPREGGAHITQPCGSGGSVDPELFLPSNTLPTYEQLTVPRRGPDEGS

[14] = biological target: Potassium voltage-gated channel subfamily KQT member 2 (Rattus norvegicus) (UniProt O88943); test: KCNQ2 potassium channel activity enhancers – cell-based, CHO, FluxOR thallium flux, duplicate, confirmation (AID 2287;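 active = fluorescence ratio rising 3 SD or more over the vehicle control mean in both replicates, plus primary screen hit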;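 also: peak minus minimum thallium fluorescence divided by baseline after K/Tl stimulus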); conditions: CHO-KCNQ2 cells, FluxOR thallium flux fluorescence; at 10 µM; stronger effect = higher value
Sequence of Potassium voltage-gated channel subfamily KQT member 2 (Rattus norvegicus) (O88943 whole entry, looked up): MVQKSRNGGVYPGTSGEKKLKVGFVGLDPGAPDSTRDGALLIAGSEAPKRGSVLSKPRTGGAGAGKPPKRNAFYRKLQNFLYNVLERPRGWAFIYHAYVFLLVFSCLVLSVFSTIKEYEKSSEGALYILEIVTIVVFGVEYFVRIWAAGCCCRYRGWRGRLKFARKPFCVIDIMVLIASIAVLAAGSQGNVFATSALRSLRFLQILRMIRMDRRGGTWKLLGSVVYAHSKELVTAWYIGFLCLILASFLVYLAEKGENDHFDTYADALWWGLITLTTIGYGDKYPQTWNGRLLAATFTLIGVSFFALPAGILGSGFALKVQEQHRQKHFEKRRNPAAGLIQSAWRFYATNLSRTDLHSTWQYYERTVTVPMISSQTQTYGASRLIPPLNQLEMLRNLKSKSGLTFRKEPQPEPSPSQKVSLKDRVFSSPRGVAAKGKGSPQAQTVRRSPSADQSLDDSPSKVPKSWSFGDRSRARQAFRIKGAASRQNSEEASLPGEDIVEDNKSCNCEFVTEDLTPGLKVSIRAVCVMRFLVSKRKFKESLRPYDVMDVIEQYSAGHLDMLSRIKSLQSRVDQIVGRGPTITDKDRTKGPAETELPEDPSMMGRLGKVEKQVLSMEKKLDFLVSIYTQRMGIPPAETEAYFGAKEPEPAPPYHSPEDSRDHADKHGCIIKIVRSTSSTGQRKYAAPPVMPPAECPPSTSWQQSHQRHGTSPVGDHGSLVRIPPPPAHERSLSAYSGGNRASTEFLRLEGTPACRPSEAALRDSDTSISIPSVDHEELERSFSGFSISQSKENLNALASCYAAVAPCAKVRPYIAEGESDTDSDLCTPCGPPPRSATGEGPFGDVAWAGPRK

[15] = biological target: Inward rectifier potassium channel 2 (Mus musculus) (UniProt P35561); test: PubChem AID 2345; conditions: HEK293 Kir2.1, FluxOR thallium flux fluorescence; at 10 µM; stronger effect = higher value
[16] = test system: TRPC4 beta (transient receptor potential cation channel C4), mouse; test: TRPC4 cation channel opening, retest – cell-based, Fluo4 calcium, HEK293 TRPC4beta/mu-opioid, duplicates, 10 µM, confirmation (AID 2426;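 active = fluorescence ratio normalized to control raised more than 50% in primary screen plus both repeat runs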); conditions: Fluo4 calcium fluorescence, at 10 µM; stronger effect = higher value
[17] = test system: transient receptor potential cation channel C4 beta (TRPC4), mouse; test: TRPC4 cation channel opening, second retest – cell-based, second round, Fluo4, HEK293 TRPC4beta/mu-opioid, 1 µM, confirmation (AID 2461;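 active = primary screen active and over 50% activation in each of two duplicate runs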); conditions: Fluo4 calcium fluorescence, at 1 µM; stronger effect = higher value
[18] = test system: TRPC4 (transient receptor potential cation channel C4 beta), mouse; test: potentiation of DAMGO EC20 TRPC4 response – cell-based, second round, Fluo-4, HEK293 TRPC4beta/mu-opioid, 1 µM, confirmation (AID 2554;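 active = primary screen hit whose fluorescence ratio, in both repeats, exceeds the weak agonist control mean by 3 SD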); conditions: DAMGO EC20, Fluo-4 calcium flux, at 1 µM; stronger effect = higher value
[19] = test system: TRPC4 beta (transient receptor potential cation channel C4), mouse; test: potentiation of DAMGO EC20 TRPC4 response – cell-based, Fluo-4, HEK293 TRPC4beta/mu-opioid, confirmation (AID 2555;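 active = primary screen hit whose calcium fluorescence ratio, in both repeats, exceeds the weak agonist control mean by 3 SD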); conditions: DAMGO EC20, Fluo-4 calcium flux, at 10 µM; stronger effect = higher value
[20] = biological target: Short transient receptor potential channel 4 (Mus musculus) (UniProt Q9QUQ5); test: blockers of DAMGO-evoked TRPC4 calcium flux – cell-based, Fluo4, HEK293 TRPC4beta/mu-opioid, confirmation (AID 2636;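 active = calcium signal cut by more than 3 SD below the full-agonist control yet still positive, in both repeats and the earlier primary screen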); conditions: at 10 µM; stronger effect = higher value
Sequence of Short transient receptor potential channel 4 (Mus musculus) (Q9QUQ5 whole entry, looked up): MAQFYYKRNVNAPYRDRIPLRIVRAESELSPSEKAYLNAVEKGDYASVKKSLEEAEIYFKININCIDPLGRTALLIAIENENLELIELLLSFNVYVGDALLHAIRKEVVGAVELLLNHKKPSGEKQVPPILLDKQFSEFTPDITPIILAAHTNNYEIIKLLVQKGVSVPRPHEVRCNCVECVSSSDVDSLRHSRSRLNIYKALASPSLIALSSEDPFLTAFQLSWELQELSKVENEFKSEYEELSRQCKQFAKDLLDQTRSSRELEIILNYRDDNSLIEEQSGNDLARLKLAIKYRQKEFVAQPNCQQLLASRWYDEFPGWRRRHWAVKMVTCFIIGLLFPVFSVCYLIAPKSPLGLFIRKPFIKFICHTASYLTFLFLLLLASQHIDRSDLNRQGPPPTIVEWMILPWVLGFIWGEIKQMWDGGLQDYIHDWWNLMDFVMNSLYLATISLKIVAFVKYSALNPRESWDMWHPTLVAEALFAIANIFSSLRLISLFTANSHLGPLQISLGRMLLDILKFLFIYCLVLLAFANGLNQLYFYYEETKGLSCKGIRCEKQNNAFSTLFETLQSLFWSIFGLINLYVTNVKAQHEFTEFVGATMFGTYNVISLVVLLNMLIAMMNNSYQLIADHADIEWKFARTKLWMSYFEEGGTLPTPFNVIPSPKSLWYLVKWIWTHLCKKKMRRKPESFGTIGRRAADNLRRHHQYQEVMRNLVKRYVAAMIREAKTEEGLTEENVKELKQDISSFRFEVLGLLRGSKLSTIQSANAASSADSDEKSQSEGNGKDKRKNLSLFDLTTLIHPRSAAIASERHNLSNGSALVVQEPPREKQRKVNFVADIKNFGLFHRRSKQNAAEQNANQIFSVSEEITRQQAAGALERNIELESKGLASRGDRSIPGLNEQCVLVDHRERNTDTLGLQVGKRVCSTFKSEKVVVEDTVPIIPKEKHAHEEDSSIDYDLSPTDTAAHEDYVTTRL

[21] = biological target: Short transient receptor potential channel 4 (Mus musculus) (UniProt Q9QUQ5); test: blockers of DAMGO-evoked TRPC4 calcium flux – cell-based, second round, Fluo4, HEK293 TRPC4beta/mu-opioid, 1 µM, confirmation (AID 2637;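 active = calcium signal ratio cut to more than 3 SD under the fully stimulated control mean yet still positive, in both repeats and the primary screen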); conditions: at 1 µM; stronger effect = higher value
[22] = biological target: Short transient receptor potential channel 4 (Mus musculus) (UniProt Q9QUQ5); test: calcium entry via TRPC4 opening agents – cell-based, HEK293 TRPC4/mu-opioid, Fluo-4 calcium, dose response (AID 434937;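 active = primary screen activator hit with a dose response curve and TRPC4 channel activation at any tested dose; inactive = no activation, no dose response, or not a primary hit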)
[23] = biological target: Short transient receptor potential channel 4 (Mus musculus) (UniProt Q9QUQ5); test: potentiation of DAMGO-evoked TRPC4 calcium signal – cell-based, HEK293 TRPC4/mu-opioid, Fluo-4 calcium, EC20 DAMGO, dose response (AID 434941;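 active = earlier screen potentiator hit that boosts the TRPC4 ion channel at some dose, with a dose response; inactive = no potentiation, no dose response, or not a prior hit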;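 also: calcium entry triggered by an EC20 dose of DAMGO at the co-expressed mu-opioid receptor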)
[24] = biological target: Short transient receptor potential channel 4 (Mus musculus) (UniProt Q9QUQ5); test: block of DAMGO-driven TRPC4 calcium entry – cell-based, HEK293 TRPC4/mu-opioid, Fluo-4 calcium, dose response (AID 434942;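 active = primary screen inhibitor hit that blocks the TRPC4 channel at some tested dose, yielding a dose curve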)
[25] = biological target: Short transient receptor potential channel 6 (Mus musculus) (UniProt Q61143); test: TRPC6 blockade by TRPC4 inhibitor hits – cell-based, HEK293, membrane potential dye, duplicate, selectivity assay for TRPC4 inhibitor project, confirmation (AID 434948;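 active = active in primary screen and both duplicates, each dropping signal beyond three positive-control SD with fluorescence still positive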); conditions: HEK293 TRPC6, membrane potential dye fluorescence, at 10 µM, stimulated with maximal-effect acetylcholine; stronger effect = higher value
[26] = biological target: Short transient receptor potential channel 6 (Mus musculus) (UniProt Q61143); test: TRPC6 opening by TRPC4 activator hits – cell-based, HEK293, membrane potential dye, duplicate, selectivity assay for TRPC4 activator project, confirmation (AID 434950;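 active = membrane potential signal rise above negative control mean plus 3 SD in both duplicates, also active in the earlier TRPC4 screen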); conditions: HEK293 TRPC6, membrane potential fluorescence, at 10 µM; activation: stronger effect = higher value; outcome: activation
[27] = biological target: Short transient receptor potential channel 6 (Mus musculus) (UniProt Q61143); test: positive modulators of mouse TRPC6 channel – HEK293 cells, membrane potential dye, duplicate, selectivity assay for TRPC4 potentiator project, confirmation (AID 434952;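 active = compound raising the membrane signal above positive-control mean plus 3 SD in both repeats, and a primary screen hit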); conditions: HEK293 TRPC6, membrane potential dye fluorescence, at 10 µM, maximal acetylcholine added after compound; stronger effect = higher value
[28] = biological target: Short transient receptor potential channel 4 (Mus musculus) (UniProt Q9QUQ5); test: calcium flux activators in TRPC4/5HT1a cells, counter-screen for TRPC4 activator project, cell-based, second counter screen, HEK293 TRPC4/5HT1a, Fluo-4 (AID 434977;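 active = calcium signal rise above buffer-control mean plus 5 SD in both duplicates, and also a hit in the primary screen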); conditions: Fluo-4 calcium flux, at 10 µM; stronger effect = higher value
[29] = serotonin-gated TRPC4 signal block – cell-based, second counter screen, HEK293 TRPC4/5HT1a, Fluo-4, counter-screen for TRPC4 inhibitor project, confirmation (AID 434978;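 active = primary screen active whose calcium signal fell more than 3 SD beyond the full-serotonin control mean in both duplicate plates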;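 also: serotonin given first at submaximal then at maximal dose after compound preincubation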); conditions: Fluo-4 calcium flux, at 10 µM, serotonin added to trigger calcium flux; stronger effect = higher value
[30] = test system: TRPC4 (mouse), co-expressed with 5HT1a in HEK293; test: enhancement of serotonin-evoked TRPC4 response – cell-based, second counter screen, HEK293 TRPC4/5HT1a, Fluo-4, counter-screen for TRPC4 potentiator project, confirmation (AID 434979;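 active = signal rise over 3 SD above mean of control wells given weak agonist, in both repeats and first screen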); conditions: Fluo-4 calcium flux, at 10 µM, serotonin added at its EC20 dose; stronger effect = higher value
[31] = nonspecific calcium rise without TRPC4 – cell-based, HEK293 mu-opioid receptor line, counter-screen for TRPC4 activator project, confirmation (AID 449723;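 active = hit in primary screen, with calcium signal over 5 SD above buffer well mean in both duplicates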;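 also: counter screen cells carry the mu-opioid receptor alone and lack TRPC4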); conditions: HEK293 mu-opioid cells, Fluo-4 calcium fluorescence, at 10 µM; stronger effect = higher value
[32] = nonspecific potentiation of DAMGO calcium response – cell-based, HEK293 mu-opioid receptor line, counter-screen for TRPC4 allosteric potentiator project, confirmation (AID 449724;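 active = calcium signal rise more than 3 SD above the low-dose agonist control mean, in both duplicate plates and the primary screen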); conditions: HEK293 mu-opioid receptor cells, Fluo-4 calcium flux, at 10 µM, compound added before EC20 DAMGO stimulus; stronger effect = higher value

COc1ccc(C(O)(C2CCCCC2)C(CN2CCCC2)c2ccccc2)cc1 (stereo not drawn)
Tl flux remaining, % of negative control (stronger effect = lower value) [1]: 49% (active) | outcome [2]: inactive | outcome [3]: inactive | outcome [4]: inactive | outcome [5]: inactive

O=C(NCCc1c[nH]c2ccccc12)C1CCN(Cc2ccc(Br)cc2)CC1
Tl flux remaining, % of negative control (stronger effect = lower value) [1]: 62% (active) | outcome [2]: inactive | inhibition [3]: 61% (active) | outcome [4]: inactive | outcome [5]: inactive | outcome [6]: inactive | outcome [7]: inactive | percent change from control (negative = decrease, positive = increase) [8]: 11% (active) | inhibition [9]: 58% (active) | outcome [10]: inactive | outcome [11]: inactive

COc1ccc(-c2n[nH]c(C)c2-c2ccccc2OC)c(O)c1
outcome [1]: inactive | outcome [2]: inactive | activity increase over 3SD of controls [12]: 28.7% (active) | activation over 3SD threshold [13]: 56.3% (active) | potentiation, less the hit threshold [14]: -12.6% | activity over 3SD threshold [15]: -44.6% | outcome [16]: inactive | outcome [17]: inactive | outcome [18]: inactive | outcome [19]: inactive | outcome [20]: inactive | outcome [21]: inactive | outcome [22]: inactive | outcome [23]: inactive | outcome [24]: inactive | outcome [25]: inactive | outcome [26]: inactive | outcome [27]: inactive | outcome [28]: inactive | outcome [29]: inactive | outcome [30]: inactive | outcome [31]: inactive | outcome [32]: inactive

CC(C)Cc1nnc(NC(=O)CCc2ccccc2)s1
outcome [1]: inactive | outcome [2]: inactive | activity increase over 3SD of controls [12]: 45% (active) | activation over 3SD threshold [13]: -19.5% | potentiation, less the hit threshold [14]: -14.9% | activity over 3SD threshold [15]: -23.2%

CC(C)(c1ccccc1)c1ccc(OCCN)cc1
Tl flux remaining, % of negative control (stronger effect = lower value) [1]: 30.5% (active) | outcome [2]: inactive | outcome [3]: inactive | outcome [4]: inactive | inhibition [5]: 36.1% (active)

CCCn1c(C2CCCN2c2nc(-c3ccc(C)cc3)cs2)nc2cc(Cl)c(N3CCCCC3)cc21 (stereo not drawn)
outcome [1]: inactive | outcome [2]: inactive | activity increase over 3SD of controls [12]: 12.5% (active) | activation over 3SD threshold [13]: -30.1% | potentiation, less the hit threshold [14]: -9.8% | activity over 3SD threshold [15]: -27.9%

COc1cccc(CN(C)CC2CCCN(CCc3ccc(Cl)cc3)C2)c1OC (stereo not drawn)
Tl flux remaining, % of negative control (stronger effect = lower value) [1]: 49% (active) | outcome [2]: inactive
